Experimental data from PubChem BioAssay (NCATS).
Records with an inconclusive call do not appear. The source made the active and inactive calls. Unless noted, calls come from the whole dose curve; as a rule, active = well fitted curve in the direction sought with a large enough effect; inconclusive = small, poorly fitted or top-dose-only effect, or another doubt; inactive = no such curve, though single readings can be large; an effect the other way counts as inactive or inconclusive.

Key:
[1] = qHTS for differential inhibitors of proliferation of Plasmodium falciparum line 3D7 (AID 1876);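 note: parasite growth measured after three days of culture; 0% = vehicle wells and -100% = reference inhibitor wells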
[2] = qHTS for differential inhibitors of proliferation of Plasmodium falciparum line D10 (AID 1877);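 note: parasites grown with compound for 72 h before DNA staining; plate controls were vehicle wells for no effect and reference inhibitor wells for full effect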
[3] = qHTS for differential inhibitors of proliferation of Plasmodium falciparum line Dd2 (AID 1882); conditions: Potency: Plasmodium falciparum Dd2 proliferation inhibition;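 note: series mostly up to about 29 µM; plate controls were DMSO vehicle for no effect and 0.29 µM artemisinin for full effect; nearly all actives have a fitted effect of over 65% in size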
Method in brief: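 Dd2-infected erythrocytes (0.3% parasitemia, 2.5% hematocrit final) incubated with compound 72 h at 37 C, 5% CO2; lysed with saponin/Triton buffer containing SYBR Green I, incubated overnight in the dark, then read by fluorescence (485/535 nm). Normalized to 0.29 uM artemisinin and DMSO.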

[4] = qHTS for differential inhibitors of proliferation of Plasmodium falciparum line W2 (AID 1883); conditions: Potency: Plasmodium falciparum W2 proliferation inhibition;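 note: parasites grown with compound for 72 h before lysis and staining; 0% = vehicle wells and -100% = control inhibitor wells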
[5] = qHTS for differential inhibitors of proliferation of Plasmodium falciparum line HB3 (AID 1886); conditions: Potency: Plasmodium falciparum HB3 proliferation inhibition;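 note: parasites grown with compound for 72 h before SYBR Green readout; plate controls were vehicle for no effect and reference inhibitor for full effect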
[6] = qHTS Assay for Modulators of Human Peripheral Myelin Protein 22 (PMP22) Expression/Activity (AID 1967; active = well fitted curve in the direction sought with a large enough effect in the signal ratio; the % refers to the signal ratio;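 note: 0% = untreated cells and 100% end not stated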)
Method in brief: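 Readout is the corrected green/red luminescence ratio after 24 h compound exposure, normalised to untreated cells (0%). Engineered MSC80 mouse Schwann cells express green luciferase from the mouse Pmp22 promoter and red luciferase from EF-alpha as internal control.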

[7] = biological target: Ferritin light chain (Equus caballus) (UniProt P02791); test: qHTS Validation Assay for Identification of Novel General Anesthetics (AID 2323); note: series mostly up to about 77 µM; % is set by controls: 0 for no effect and ±100 for the full control effect
Chain of Ferritin light chain (Equus caballus) (P02791 2-175 limits assumed): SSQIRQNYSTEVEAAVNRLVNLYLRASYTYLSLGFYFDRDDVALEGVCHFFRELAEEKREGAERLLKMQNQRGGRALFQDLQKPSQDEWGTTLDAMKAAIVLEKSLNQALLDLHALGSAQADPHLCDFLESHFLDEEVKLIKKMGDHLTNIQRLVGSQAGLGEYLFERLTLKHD
Method in brief: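 Competitive displacement of the profluorescent anesthetic 1-AMA (50% saturated, PBS) from 10 uM apoferritin, 10 min, room temperature. Activity is normalized 380/535 nm fluorescence; concentration-response fitted with a four-parameter Hill equation.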

[8] = biological target: ATP-dependent DNA helicase Q1 (Homo sapiens) (UniProt P46063); test: qHTS Validation Assay for Inhibitors of RecQ-Like Dna Helicase 1 (RECQ1) (AID 2353);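 note: plate controls were DMSO vehicle for no effect and enzyme-free control for full effect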
Method in brief: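 50 nM RECQ1T1 preincubated 15 min with compound in Tris pH 8.0 buffer with MgCl2, DTT, Tween-20 and 2.5 ug/ml poly(dI-dC); started with 200 nM TAMRA/BHQ-2 forked duplex and 2 mM ATP. Unwinding read as fluorescence (525/598 nm), two reads 2 h apart.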

[9] = biological target: RecQ-like DNA helicase BLM (Homo sapiens) (UniProt P54132); test: qHTS Validation Assay for Inhibitors of Bloom's syndrome helicase (BLM) (AID 2364);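 note: plate controls were DMSO vehicle for no effect and enzyme-free control for full effect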
Method in brief: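 Forked 20-bp duplex substrate (200 nM, TAMRA/BHQ-2) plus 2 mM ATP added after 15 min compound preincubation with 50 nM enzyme, pH 8.0, poly(dI-dC) 2.5 ug/ml. Strand separation followed by fluorescence (525/598 nm) over 2 h, normalized to enzyme-free and DMSO controls.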

[10] = Validation screen for small molecules that induce DNA re-replication in MCF 10A normal breast cells (AID 463097); note: 0% is about no effect; nearly all actives have a fitted effect of over 60% in size
Method in brief: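 Read-out is Hoechst total nuclear intensity by fluorescence scanning imager, flagging increased high-DNA-content nuclei. Compounds were incubated with MCF 10A cells for 48 hr (37 C, 5% CO2) before 40 min staining.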

[11] = Quantitative high throughput screen for delayed death inhibitors of the malarial parasite plastid, 96 hour incubation (AID 488745);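 note: luciferase-expressing P. falciparum in erythrocytes at 2% hematocrit and 0.1% parasitemia; series mostly up to about 29 µM; % is set by controls: 0 for no effect and ±100 for the full control effect; nearly all actives have a fitted effect of over 70% in size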
Method in brief: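 Infected erythrocytes were added to compound in Albumax-supplemented RPMI 1640 at 0.1% parasitemia and 2% hematocrit (final), incubated 96 h at 37 C under 5% CO2, then luciferase reagent was added and luminescence measured.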

[12] = Quantitative high throughput screen for delayed death inhibitors of the malarial parasite plastid, 48 hour incubation (AID 488752); note: % is set by controls: 0 for no effect and ±100 for the full control effect; nearly all actives have a fitted effect of over 65% in size
Method in brief: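 Readout is firefly luciferase luminescence from a reporter integrated into the parasite genome, with lower signal taken as inhibited growth. Infected red cells (0.1% parasitemia, 2% hematocrit final) are cultured with compound for one 48 h cycle at 37 C.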

[13] = biological target: M-phase phosphoprotein 8 (Homo sapiens) (UniProt Q99549); test: qHTS Validation Assay for Inhibitors for MPP8 Chromodomain Interactions with Methylated Histone Tails (AID 488949);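 note: AlphaScreen signal from MPP8 chromodomain bound to biotinylated H3K9me3 peptide; top concentration of the series differs between compounds; % is set by controls: 0 for no effect and ±100 for the full control effect; nearly all actives have a fitted effect of over 55% in size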
Chain of M-phase phosphoprotein 8 (Homo sapiens) (Q99549 whole entry, looked up): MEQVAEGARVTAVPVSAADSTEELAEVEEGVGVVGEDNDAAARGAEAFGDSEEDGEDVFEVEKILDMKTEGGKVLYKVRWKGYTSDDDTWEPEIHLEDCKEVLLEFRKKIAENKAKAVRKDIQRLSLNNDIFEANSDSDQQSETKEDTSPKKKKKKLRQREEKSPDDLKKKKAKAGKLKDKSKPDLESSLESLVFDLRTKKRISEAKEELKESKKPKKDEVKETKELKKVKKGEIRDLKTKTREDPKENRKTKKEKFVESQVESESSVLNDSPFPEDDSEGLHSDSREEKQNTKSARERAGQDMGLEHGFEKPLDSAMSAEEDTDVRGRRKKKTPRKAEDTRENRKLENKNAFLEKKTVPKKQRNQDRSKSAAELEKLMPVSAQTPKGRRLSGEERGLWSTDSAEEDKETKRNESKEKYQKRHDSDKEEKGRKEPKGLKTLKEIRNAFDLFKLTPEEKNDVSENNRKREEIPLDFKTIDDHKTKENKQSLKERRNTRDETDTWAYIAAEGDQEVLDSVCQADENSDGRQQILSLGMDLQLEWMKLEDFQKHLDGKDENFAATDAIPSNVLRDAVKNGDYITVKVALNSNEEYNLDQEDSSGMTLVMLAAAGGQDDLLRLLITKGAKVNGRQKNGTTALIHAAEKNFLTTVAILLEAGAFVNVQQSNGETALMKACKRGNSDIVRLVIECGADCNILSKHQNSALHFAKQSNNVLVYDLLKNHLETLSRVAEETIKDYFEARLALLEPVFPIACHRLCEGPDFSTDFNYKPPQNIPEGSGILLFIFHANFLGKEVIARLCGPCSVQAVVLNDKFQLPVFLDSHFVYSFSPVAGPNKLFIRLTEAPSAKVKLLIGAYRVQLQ
Method in brief: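 AlphaScreen proximity signal from streptavidin donor and Ni-chelate acceptor beads (10 ug/mL each) reported binding of MPP8 to trimethyl-K9 H3(1-18) peptide, both at 50 nM. The complex formed 30 min before a 30 min compound exposure at room temperature, in PBS pH 7.4.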

[14] = biological target: Transient receptor potential cation channel subfamily V member 1 (Homo sapiens) (UniProt Q8NER1); test: HTS Assay for Compounds that Act as Enhancers of the Vanilloid Receptor 1 (AID 488979); note: 0% is about no effect
Chain of Transient receptor potential cation channel subfamily V member 1 (Homo sapiens) (Q8NER1 whole entry, looked up): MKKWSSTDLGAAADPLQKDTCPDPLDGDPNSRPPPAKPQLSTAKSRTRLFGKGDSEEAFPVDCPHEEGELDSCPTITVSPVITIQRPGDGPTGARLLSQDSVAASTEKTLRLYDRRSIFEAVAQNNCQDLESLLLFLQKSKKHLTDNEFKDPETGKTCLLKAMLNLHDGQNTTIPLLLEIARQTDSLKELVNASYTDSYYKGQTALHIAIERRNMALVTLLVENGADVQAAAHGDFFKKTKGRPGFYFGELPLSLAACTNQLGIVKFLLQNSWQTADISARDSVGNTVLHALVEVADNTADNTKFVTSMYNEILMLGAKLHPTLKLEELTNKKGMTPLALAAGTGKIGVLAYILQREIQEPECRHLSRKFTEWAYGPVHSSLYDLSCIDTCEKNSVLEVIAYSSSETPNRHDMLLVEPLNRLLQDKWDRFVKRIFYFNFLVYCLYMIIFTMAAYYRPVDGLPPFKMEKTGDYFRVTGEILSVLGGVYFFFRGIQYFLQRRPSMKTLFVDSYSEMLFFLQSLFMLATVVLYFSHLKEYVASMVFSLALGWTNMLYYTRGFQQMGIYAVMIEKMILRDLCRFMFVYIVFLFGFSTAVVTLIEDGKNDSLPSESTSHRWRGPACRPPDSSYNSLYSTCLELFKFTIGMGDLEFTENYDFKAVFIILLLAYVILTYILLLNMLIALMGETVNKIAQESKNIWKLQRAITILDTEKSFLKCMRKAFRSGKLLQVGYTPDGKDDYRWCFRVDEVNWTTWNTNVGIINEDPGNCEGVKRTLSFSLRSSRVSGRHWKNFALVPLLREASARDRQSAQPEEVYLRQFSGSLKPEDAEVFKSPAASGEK
Method in brief: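 Calcium influx kinetics via Fluo-8 (480/520 nm) in TRPV1-expressing cells, 2000/well cultured overnight at 35.5C. Compound-alone read 3 min (agonist phase), followed by EC20 capsaicin challenge for 2 min (enhancer phase).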

[15] = biological target: Thyrotropin receptor (Homo sapiens) (UniProt P16473); test: qHTS Assay for Antagonists of the Thyroid Stimulating Hormone Receptor (AID 488980); note: series mostly up to about 58 µM; 0% is about no effect
Chain of Thyrotropin receptor (Homo sapiens) (P16473 whole entry, looked up): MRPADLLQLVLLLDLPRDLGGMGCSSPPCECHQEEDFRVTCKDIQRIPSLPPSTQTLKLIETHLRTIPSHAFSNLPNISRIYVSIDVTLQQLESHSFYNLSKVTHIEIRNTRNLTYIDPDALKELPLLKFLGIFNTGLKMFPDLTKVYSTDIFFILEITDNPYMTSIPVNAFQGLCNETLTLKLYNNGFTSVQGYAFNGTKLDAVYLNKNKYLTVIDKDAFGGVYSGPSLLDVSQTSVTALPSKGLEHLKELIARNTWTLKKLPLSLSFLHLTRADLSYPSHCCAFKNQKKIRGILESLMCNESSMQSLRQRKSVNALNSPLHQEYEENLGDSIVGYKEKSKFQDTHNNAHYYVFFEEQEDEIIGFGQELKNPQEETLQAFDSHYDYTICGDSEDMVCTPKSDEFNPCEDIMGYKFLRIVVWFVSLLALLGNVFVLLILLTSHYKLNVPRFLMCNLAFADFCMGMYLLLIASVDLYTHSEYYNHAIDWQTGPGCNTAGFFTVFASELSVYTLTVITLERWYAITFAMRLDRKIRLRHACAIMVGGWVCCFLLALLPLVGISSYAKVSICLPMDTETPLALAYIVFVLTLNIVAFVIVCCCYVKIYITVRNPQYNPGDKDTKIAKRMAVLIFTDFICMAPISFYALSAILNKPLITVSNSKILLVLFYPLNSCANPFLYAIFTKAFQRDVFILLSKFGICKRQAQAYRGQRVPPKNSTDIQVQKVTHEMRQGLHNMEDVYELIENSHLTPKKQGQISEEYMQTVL
Method in brief: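 Inhibition of cAMP raised by EC80 TSH (4 nM final) was read by HTRF, with lysate cAMP competing against cAMP-d2 for cryptate antibody after 30 min at room temperature. The cells were transfected HEK293 held in phosphodiesterase inhibitor RO 20-1724 at 70 uM.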

[16] = biological target: Thyrotropin-releasing hormone receptor (Homo sapiens) (UniProt P34981); test: qHTS for Small Molecule Agonists and Allosteric Enhancers of Human TRH Receptor: Validation Screen for Agonists (AID 493127;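 active = calcium activation more than 3 SD above the typical response in the agonist read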;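 note: intracellular calcium rise by fluo-8 fluorescence before TRH EC20 addition; 0% is about no effect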); conditions: TRH receptor agonist cell assay; at 2 µM; stronger effect = higher value
Chain of Thyrotropin-releasing hormone receptor (Homo sapiens) (P34981 whole entry, looked up): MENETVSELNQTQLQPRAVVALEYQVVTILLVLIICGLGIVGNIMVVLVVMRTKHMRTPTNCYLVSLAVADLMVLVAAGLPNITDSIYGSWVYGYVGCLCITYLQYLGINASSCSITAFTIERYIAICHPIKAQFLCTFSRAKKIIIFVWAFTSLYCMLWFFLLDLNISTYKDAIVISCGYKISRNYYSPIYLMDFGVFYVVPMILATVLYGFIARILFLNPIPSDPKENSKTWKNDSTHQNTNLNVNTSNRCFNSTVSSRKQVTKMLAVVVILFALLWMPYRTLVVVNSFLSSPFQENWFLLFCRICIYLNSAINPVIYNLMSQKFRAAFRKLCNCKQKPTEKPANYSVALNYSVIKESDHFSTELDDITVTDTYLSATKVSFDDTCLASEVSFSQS
Method in brief: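 Cells 2000/well, 10% FCS, 18 h 33.5C/5% CO2 → fluo-8 Ca dye, RT 30 min–1.5 h → FDSS baseline 10 × 1 s → compound added → 230 cycles (1 s/cycle) agonist mode. TRH controls.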

[17] = biological target: Galactokinase (Homo sapiens) (UniProt P51570); test: qHTS Validation Assay for Inhibitors of Human Galactokinase (GALK) (AID 493189); note: 0% is about no effect
Chain of Galactokinase (Homo sapiens) (P51570 whole entry, looked up): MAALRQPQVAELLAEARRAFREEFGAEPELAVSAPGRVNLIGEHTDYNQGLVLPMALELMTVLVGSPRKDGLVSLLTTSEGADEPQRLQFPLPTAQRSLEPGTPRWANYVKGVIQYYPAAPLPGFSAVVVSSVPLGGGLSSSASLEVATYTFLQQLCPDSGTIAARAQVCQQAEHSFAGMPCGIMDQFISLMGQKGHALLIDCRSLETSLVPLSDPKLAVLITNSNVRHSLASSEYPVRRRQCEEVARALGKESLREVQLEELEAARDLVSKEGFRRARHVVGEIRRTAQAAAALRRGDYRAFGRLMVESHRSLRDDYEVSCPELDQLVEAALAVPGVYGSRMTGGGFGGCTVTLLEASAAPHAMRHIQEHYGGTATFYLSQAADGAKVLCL
Method in brief: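 Inhibition was measured as remaining ATP, detected by luciferase luminescence after a 1 h room-temperature reaction. Final conditions: 5 nM GALK, 100 uM galactose, 35 uM ATP, pH 8.0 HEPES buffer.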

[18] = Validation screen for small molecules that induce DNA re-replication in SW480 colon adenocarcinoma cells (AID 504364); note: 0% is about no effect
Method in brief: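 250 cells/well; compound pinned in; 48 hr, 37 C, 5% CO2; Hoechst added, 40 min; nuclear fluorescence imaged, 405 ex / 500-530 em; re-replication scored as increase in high-intensity nuclei.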

[19] = biological target: DNA dC->dU-editing enzyme APOBEC-3G (Homo sapiens) (UniProt Q9HC16); test: qHTS for inhibitors of Vif-A3G interactions: Validation (AID 588379); note: 0% is about no effect
Chain of DNA dC->dU-editing enzyme APOBEC-3G (Homo sapiens) (Q9HC16 whole entry, looked up): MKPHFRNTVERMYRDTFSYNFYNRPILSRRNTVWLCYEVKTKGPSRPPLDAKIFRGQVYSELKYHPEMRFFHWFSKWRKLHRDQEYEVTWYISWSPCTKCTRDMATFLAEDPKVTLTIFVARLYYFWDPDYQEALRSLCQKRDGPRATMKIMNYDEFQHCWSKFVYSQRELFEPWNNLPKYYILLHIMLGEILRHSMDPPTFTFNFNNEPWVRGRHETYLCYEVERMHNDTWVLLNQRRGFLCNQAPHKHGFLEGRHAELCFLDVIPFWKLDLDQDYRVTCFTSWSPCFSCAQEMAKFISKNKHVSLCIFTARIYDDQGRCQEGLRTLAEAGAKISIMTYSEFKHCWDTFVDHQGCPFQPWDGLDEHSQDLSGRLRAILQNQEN
Method in brief: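 HeLa cells stably expressing Vif and A3G-eYFP, 700 cells/well, incubated overnight at 37 deg C, then exposed to compound overnight at 37 deg C. Inhibition of Vif-mediated degradation read as increased yellow fluorescence (Ex 488/Em 500-530) by laser-scanning cytometry.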

[20] = biological target: Voltage-gated inwardly rectifying potassium channel KCNH2 (Homo sapiens) (UniProt Q12809); test: qHTS Assay for Small Molecule Inhibitors of the Human hERG Channel Activity (AID 588834);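 note: top concentration of the series differs between compounds; % is set by controls: 0 for no effect and ±100 for the full control effect; lower thallium flux fluorescence means stronger hERG block; nearly all actives have a fitted effect of over 50% in size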
Chain of Voltage-gated inwardly rectifying potassium channel KCNH2 (Homo sapiens) (Q12809 whole entry, looked up): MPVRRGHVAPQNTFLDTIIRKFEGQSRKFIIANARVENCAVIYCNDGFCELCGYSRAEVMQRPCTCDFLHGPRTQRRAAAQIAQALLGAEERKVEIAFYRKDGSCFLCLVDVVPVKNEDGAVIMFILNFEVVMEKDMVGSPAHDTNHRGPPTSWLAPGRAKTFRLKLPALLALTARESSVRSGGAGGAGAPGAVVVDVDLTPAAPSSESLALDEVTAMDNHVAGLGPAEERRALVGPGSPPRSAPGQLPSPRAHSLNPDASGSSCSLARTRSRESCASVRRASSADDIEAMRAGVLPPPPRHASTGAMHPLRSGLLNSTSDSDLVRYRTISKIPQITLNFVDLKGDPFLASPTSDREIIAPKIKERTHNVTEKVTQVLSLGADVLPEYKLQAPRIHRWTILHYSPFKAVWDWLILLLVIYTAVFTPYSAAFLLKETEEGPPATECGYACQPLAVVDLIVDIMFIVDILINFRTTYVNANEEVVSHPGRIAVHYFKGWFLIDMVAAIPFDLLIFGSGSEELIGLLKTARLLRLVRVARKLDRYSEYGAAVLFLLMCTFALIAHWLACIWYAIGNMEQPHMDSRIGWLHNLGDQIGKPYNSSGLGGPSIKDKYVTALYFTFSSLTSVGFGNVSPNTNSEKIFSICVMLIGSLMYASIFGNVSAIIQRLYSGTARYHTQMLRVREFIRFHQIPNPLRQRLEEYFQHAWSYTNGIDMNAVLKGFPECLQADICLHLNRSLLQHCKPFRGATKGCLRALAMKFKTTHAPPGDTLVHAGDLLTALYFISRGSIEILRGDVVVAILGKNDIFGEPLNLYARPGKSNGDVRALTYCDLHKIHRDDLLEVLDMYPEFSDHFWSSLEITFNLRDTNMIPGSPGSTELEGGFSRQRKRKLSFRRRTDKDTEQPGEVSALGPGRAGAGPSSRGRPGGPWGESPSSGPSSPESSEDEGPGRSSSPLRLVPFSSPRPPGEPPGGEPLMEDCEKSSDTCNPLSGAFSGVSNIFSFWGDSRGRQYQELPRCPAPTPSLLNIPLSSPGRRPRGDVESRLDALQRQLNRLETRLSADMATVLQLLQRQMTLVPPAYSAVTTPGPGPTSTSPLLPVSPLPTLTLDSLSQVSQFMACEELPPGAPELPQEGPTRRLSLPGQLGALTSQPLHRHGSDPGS
Method in brief: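 Kinetic FDSS fluorescence; U2OS + hERG BacMam (~100 virus particles/cell); FluxOR Tl+ flux; ~10 min cpd; AC50 (Hill).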

[21] = system: Zika virus NS2B-NS3 protease; test: Primary screen GU AMC qHTS for Zika virus inhibitors (AID 1347154);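 note: 0% = no-inhibitor control and -100% = no-enzyme control; nearly all actives have a fitted effect of over 70% in size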
Method in brief: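 Fluorogenic AMC-substrate cleavage by noncovalent NS2B-NS3 protease complex (25 nM, pH 8.0 Tris buffer with Tween 20) followed for 15 minutes at room temperature (~20% conversion). Percent inhibition from ex340/em450 signal change, fitted by 4-parameter Hill equation.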

Cc1cccc(C)c1NC(=O)C[N+](C)(C)C
inactive: Potency [1] | Potency [2] | Potency [3] | Potency [4] | Potency [5] | outcome [6] | outcome [7] | Potency [8] | Potency [9] | Potency [10] | Potency [11] | Potency [12] | Potency [13] | outcome [14] | outcome [15] | activation [16] -0.0625% | outcome [17] | outcome [18] | Potency [19] | Potency [20] | Potency [21]
